# Screening results from PubChem.
# Compounds with a hit are over-represented: about 18% of the library has one in this group of screens.
# HepG2 viability = counter-screen for TGF-b inhibitors: cytotoxicity in HepG2 cells; 410,000 tested, 0.76% active; Potency, µM (doses to about 46.1 µM), inactives show at the top dose activity change, negative = cytotoxicity, actives largely listed as cytotoxic; HepG2 CAGA-GFP viability, ATP luminescence, 18 h; AID 588856; further: potency means the concentration at half of the fitted maximal effect
#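 HepG2 CAGA-GFP cells (1000/well, DMEM with 1% FBS) received compound, then TGF-beta at 500 pg/mL final, and were incubated 18 hours at 37 degrees C. Viability was read by CellTiter-Glo luminescence. Media-only wells were set as complete cell-killing and DMSO as no toxicity.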
# TDP1 cell CPT = growth inhibition of DT40 Tdp1-/-;hTDP1 cells with camptothecin (screen for TDP1 inhibitors); chicken DT40 Tdp1-/-;hTDP1 cells + 20 nM CPT, ATP luminescence, 48 h; Potency, µM (doses to about 46.2 µM), for inactives: top-dose activity change, negative = growth inhibition, actives largely listed as inhibitors; AID 686979; 420,000 tested, 12% active; further: potency means the concentration at half of the fitted maximal effect; on the % scale 0 is the no-effect control and ±100 the full control effect; nearly all actives have a fitted effect of over 55% in size
#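 Chicken DT40 Tdp1-/- cells complemented with human TDP1, 400 cells/well, exposed to compounds plus 20 nM camptothecin for at least 48 h at 37 C; viability read as ATP content by CellTiter-Glo luminescence.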
# TDP1 cell noCPT = qHTS for Inhibitors of human tyrosyl-DNA phosphodiesterase 1 (TDP1): qHTS in cells in absence of CPT | 420,000 tested, 15% active | Potency, µM (titrated, usually from 46.2 µM), without a hit: top-dose activity change, negative = growth inhibition, hits mostly inhibitors | DT40 Tdp1-/- hTDP1 cells, no CPT, ATP luminescence, 48 h; further: potency means the concentration at half of the fitted maximal effect; on the % scale 0 is the no-effect control and ±100 the full control effect; nearly all actives have a fitted effect of over 55% in size
#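 Cells were dispensed at 400 per well, compounds added by pin tool, plates incubated ≥48 hr at 37 °C, then CellTiter-Glo added for 30 min at room temperature before luminescence reading. Line: DT40 Tdp1-/- complemented with hTDP1; camptothecin omitted.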
# TGFb SMAD3 inh = TGF-b pathway inhibition; Potency, µM (highest dose often 46.1 µM), for inactives: at the highest dose activity, negative = inhibition, usual class: inhibitors; 410,000 tested, 1.2% active; HepG2 CAGA-GFP TGF-b/SMAD3 reporter, GFP fluorescence, 18 h; TGF-beta stimulated, 500 pg/mL final; further: potency means the concentration at half of the fitted maximal effect; on the % scale 0 is the no-effect control and ±100 the full control effect; nearly all actives have a fitted effect of over 65% in size
#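 GFP signal (ex488/em500-530) from TGF-beta-stimulated HEPG2 CAGA-GFP cells, 500 pg/mL final, 18 h at 37 degrees C in DMEM plus 1% FBS, normalized to unstimulated and DMSO-stimulated controls.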
# IL-1B inflam inh = inhibitors of inflammasome signaling (IL-1 beta secretion); THP-1 LPS/ATP IL-1B secretion, AlphaLISA, 16 h; active compounds read low; activity change, % at 57.5 µM; 360,000 tested, 4.7% active; AID 743279; in the data active means activity change below about -50%; inconclusive means mostly about -30% to -49%; further: on the % scale 0 is the no-effect control and ±100 the full control effect
#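 Secreted IL-1B measured by AlphaLISA bead assay after 16 h compound exposure of THP-1 cells; compounds (final up to 57.5 uM) added 1 h before LPS (250 ng/mL) and ATP (1.25 mM) stimulation; lower signal means less secretion.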
# TDP1 block = TDP1 (human) enzyme inhibition | Q9NUW8 | recombinant TDP1, AlphaScreen DNA substrate cleavage | Potency, µM (series often up to 130 µM), without a hit: at the highest dose activity change, negative = inhibition, actives largely listed as inhibitors | 350,000 tested, 0.28% active | AID 485290; further: potency means the concentration at half of the fitted maximal effect; on the % scale 0 is the no-effect control and ±100 the full control effect; nearly all actives have a fitted effect of over 40% in size
# Target sequence (Q9NUW8 whole entry, looked up): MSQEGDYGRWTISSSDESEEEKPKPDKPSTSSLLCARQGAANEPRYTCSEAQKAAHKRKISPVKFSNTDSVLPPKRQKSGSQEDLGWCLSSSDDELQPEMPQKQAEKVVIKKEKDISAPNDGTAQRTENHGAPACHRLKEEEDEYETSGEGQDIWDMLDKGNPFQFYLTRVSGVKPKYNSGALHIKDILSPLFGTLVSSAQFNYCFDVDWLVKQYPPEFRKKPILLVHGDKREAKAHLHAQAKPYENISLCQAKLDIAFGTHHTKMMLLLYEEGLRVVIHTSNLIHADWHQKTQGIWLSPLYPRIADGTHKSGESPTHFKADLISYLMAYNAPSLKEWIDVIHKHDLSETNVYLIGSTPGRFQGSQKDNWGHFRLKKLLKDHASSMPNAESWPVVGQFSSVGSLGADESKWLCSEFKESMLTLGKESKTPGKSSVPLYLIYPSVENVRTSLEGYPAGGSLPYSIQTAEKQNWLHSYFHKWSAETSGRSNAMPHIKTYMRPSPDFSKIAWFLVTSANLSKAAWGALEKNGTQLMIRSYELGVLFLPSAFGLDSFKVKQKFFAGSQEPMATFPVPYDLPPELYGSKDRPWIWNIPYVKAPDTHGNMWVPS
#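 E. coli-derived human Tdp1, 1 nM final. Cpd preinc 15 min RT; substrate 15 nM final, 5 min RT; AS bead mix 10 ug/ml final, 10 min RT. Signal loss = tyrosine-FITC cleavage. No-enzyme wells = max signal.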
# Active calls of the source: *; u = inconclusive; x = no result given; [ ] = dose if it differs, or a comment. Unless noted, the call rests on the fitted dose curve; in most records, active means well fitted curve in the direction sought with a large enough effect; inconclusive means small, poorly fitted or top-dose-only effect, or another doubt; inactive means no such curve, though single readings can be large; an effect the other way counts as inactive or inconclusive.
SMILES,HepG2 viability,TDP1 cell CPT,TDP1 cell noCPT,TGFb SMAD3 inh,IL-1B inflam inh,TDP1 block
O=C(Nc1ccc(-c2noc(CCc3ccccc3)n2)cc1)c1cccnc1,-5%,18µM*,12µM*,-4%,u,3%
CCOC(=O)c1ccc(NC(=S)N(CCCN2CCCCCC2)Cc2ccco2)cc1,-26%,u,u,11%,-66*,1%
CC(C)CNC(=O)C1CCN(S(=O)(=O)c2ccc3c(c2)OCCO3)CC1,-2%,-2%,u,0%,19,-7%[0.505 µM]
CCOc1nc(-c2ccccc2O)nc2ccccc12,-5%,-1%,-18%,-9%,8,3%
CCn1c(SCc2ccc(Cl)c(Cl)c2)nnc1C(C)NC(=O)c1ccc(OC)cc1 (configuration not stated),3%,16µM*,16µM*,-3%,-8,0%
COc1ccc(CNC(=O)C(=O)NCC2OCCCN2S(=O)(=O)c2cccs2)cc1 (configuration not stated),-16%,1%,7%,-11%,0,1%
Fc1cccc(-n2ncc(-c3nnnn3-c3ccccc3)c2C(F)(F)F)c1,-16%,-6%,-23%,-4%,2,3%
CCOC(=O)C1CCCN(Cc2cn3c(-c4ccc(Br)cc4)nnc3s2)C1 (configuration not stated),-18%,5.2µM*,6.5µM*,10%,x,7%
CC(C)(O)C#Cc1ccc(CNC[C@H]2O[C@@H](n3cnc4c(N)ncnc43)[C@H](O)[C@@H]2O)s1,5%,u,u,-4%,24,0%[56.1 µM]
N#CC1(c2ccc(NC(=O)c3ccccc3)cc2)CCCC1,x,x,x,x,x,3%
Cc1ccc(NC(=O)CSc2ncccn2)cc1S(=O)(=O)N1CCOCC1,12%,-13%,-2%,0%,9,1%
CC1(C)Cc2nc3oc4c(=O)n(CC(=O)Nc5ccccc5)cnc4c3cc2CO1,9%,-27%,-18%,-4%,63,0%
CNC(=S)NNC(=O)CCn1nc(C)c(Br)c1C,-67%,u,u,u,0,5%
Cc1ccccc1NC(=O)CSc1nnc(-c2ccco2)n1N,5%,-2%,0%,-6%,-4,x
COC(=O)C(C)N1C(=O)S/C(=C/c2cc(C)n(-c3ccccn3)c2C)C1=O (configuration not stated),-18%,u,16µM*,-16%,26,4%
COc1cc(-c2noc(C)c2C#Cc2nccn2C)cc(OC)c1OC,-24%,16µM*,13µM*,-25%,-26,x
C[C@@]12C(=O)Nc3cc(F)c(F)cc3C(=O)N1[C@H]1c3ccccc3OC[C@@H]1[C@@H]2c1ccccc1,-32%,u,18µM*,u,-63*,x
Cc1cccc(C(=O)NC2CCN(S(=O)(=O)c3ccc(F)cc3)CC2)c1,-5%,u,-5%,-18%,u,0%
CCn1ncc(Br)c1C(=O)Nc1ccc(F)c([N+](=O)[O-])c1,8%,-21%,u,10%,-97*,1%
Cc1c(C)c2cc(Cl)c(OCc3nn[nH]n3)cc2oc1=O,-3%,-7%,u,-4%,14,-3%
COc1ccc(NC(=O)CN(C)S(=O)(=O)c2ccc3nc(C)sc3c2)cc1Cl,-12%,23µM*,8.2µM*,x,x,0%
COCCn1nnnc1C(c1cccs1)N1CCN(c2nc3ccccc3s2)CC1 (configuration not stated),-9%,u,23µM*,-30%,-17,3%
COC(=O)c1cccc2nc3c(C(C)O)cccc3nc12 (configuration not stated),-7%,-29%,u,17%,17,x
CCCS(=O)(=O)N1CC(=O)N(c2ccc(C)cc2C)C(C)(C(=O)NC2CCCCCC2)C1 (configuration not stated),-1%,-14%,-14%,0%,x,-5%
COc1ccc(NC(=S)NC(=O)c2cncc(Br)c2)c(OC)c1,-1%,-2%,-6%,3%,42,x
SMILES,HepG2 viability,TDP1 cell CPT,TDP1 cell noCPT,TGFb SMAD3 inh,IL-1B inflam inh,TDP1 block
Cc1occc1C(=O)NCCN1Cc2ccccc2OC(c2ccccc2F)C1 (configuration not stated),x,2%[9.04 µM],u,x,x,x
CCOc1cccc(/C=C/c2ccc3cccc(O)c3n2)c1OC,-13%,21µM*,18µM*,u,27,x
Cc1ccc(CNC(=O)C2CCCN(c3nc4c(C)cc(C)cc4s3)C2)cc1 (configuration not stated),2%,1%,-18%,-10%,x,3%
CC(c1ccccc1)C(CC(=O)O)C(=O)NC1CCCCC1 (configuration not stated),6%,8%,-8%,8%,27,6%
COc1ccc(-c2cc(=O)oc3c4c(ccc23)OCN(Cc2ccccc2)C4)cc1,-11%,18µM*,u,33%,x,4%
Cc1ccc(-c2nc3ccc(Cl)cn3c2Nc2ccc3c(c2)OCCO3)o1,4%,21µM*,16µM*,x,x,9%
CCc1ccc(NC(=O)COC(=O)c2ccccc2OCC(=O)N(C)C)cc1,-38%,3%,0%,-30%,x,x
COc1ccc(-n2c(-c3cc(-c4ccccc4)sc3N)n[nH]c2=S)cc1,7%,u,16µM*,13%,78,x
C/C=C1/C2C=C(C)CC1(N)c1ccc(=O)[nH]c1C2 (configuration not stated),x,x,x,x,x,5%
CCc1nc2c(OCCOc3ccc(F)cc3)cccn2c1N(C)C(=O)c1ccc(C)cc1,-28%,u,15µM*,u,-60*,x
Cc1ccc(C(O)(C(=O)NNS(=O)(=O)c2ccc(C)cc2)c2ccc(C)cc2)cc1,0%,9%,-20%,-25%,-53*,0%
Cn1nc(C(C)(C)C)cc1NC(=O)C1(C)CCN1C(=O)C1(c2ccccc2)CC1 (configuration not stated),-18%,u,u,-14%,0,x
O=C(CN1C(=O)COc2ccc(S(=O)(=O)N3CCCCCC3)cc21)N1CCN(c2ccc(F)cc2)CC1,-3%,23µM*,21µM*,u,x,12%
COc1ccc(CNC(=O)CCCn2ccc3cc(S(=O)(=O)N4CCCC4)ccc32)cc1,3%,18µM*,12µM*,u,37,1%
CCOC(=O)[C@]12CCC=C1N(Cc1ccccc1)C(=O)[C@H](CC(=O)N1CCCCC1)C2,x,21µM*,u,x,7,x
Cc1ccc(-n2nnnc2SCC(=O)Nc2cccc(NC(=O)c3ccco3)c2)cc1C,-16%,u,16µM*,7%,146,-1%
CNC(=S)N(CCc1c(C)[nH]c2ccc(OC)cc12)Cc1cc(OC)c(OC)c(OC)c1,-5%,-24%,u,1%,-17,8%
